From the supplement of paper PMC12632987
Over roughly 4,500 sequences, “median log2 fold change of GCK-ALFA target abundance (FLAG IP / Myc IP barcode read proportion)” has its median near 0.078; the lowest 2% begin near -0.6. This is one part of a sample in which the lowest values are shown more often than they occur.

B1: GBRAP_96_7095 (protein)
chain: MLEEAKKLVKELIKALDTDPEKAEELAKKLLEFPVEVVTEALVEVVKKPEDAAKIAKLLLKLGDEKAEEVLLEAAEKAPGDISKAIIDAMEAYEKEQEAA
B2: GBRAP_128_3565 (protein)
chain: STAELVAEARALLAAIKAADAEEARALAERLADLIAAASPEARAAIVETILARLPELTAEQLDILADVFAARRATADPAVAEALAEIQVEALNVREEKEE
B3: GBRAP_14_3799 (protein)
chain: MEEREKAIEEITEETLEILEEILADAPEEVRERVLELVEEARERIIKEKLSPDEIAELEDELLEEVAKILADAPPEVRAQVLAAISVGMGEIILEVEELE
B4: GBRAP_160_4163 (protein)
chain: MEEAEELIKEVEEETKEAIELIEGESIEQRKVIIAGHFGVIIMTLFESDVVSDEVVDFAVELRDELVKWIDENPDASLEEIKKKIKEAEKKIKEKIKKDA
B5: GBRAP_35_5613 (protein)
chain: EDVQLAVDSFVDMAEAIIELIPEIDDETLAALAQSLIKFAKSLLKEEKNNKEALEKIKEAMEKLLEALKKYRSDNPLIQKVAKEVQEVIKEAEKAIKEVK
B6: GBRAP_52_5915 (protein)
chain: MSAELEAKLDEMLAAVKAGKLEEARAIAREIVESLDDEELRELVELFAERVRAAPLEDLPAWWRLAEILAEELEEAGKDEVLADDLLNRTAAAIYEKLQA
B7: GBRAP_160_4375 (protein)
chain: SEELKELIKEIEELKKEFEELAKDLSPEEVKILAKGVLSEIAALVFENEAVSEETKDKIMEIIDKALEELDKLKDASPEEIVAVTTEAVNEIIELIKKEI
B8: GBRAP_14_3854 (protein)
chain: MEKLIAAVKKTAEAAIEFAKELLPEHAEEVGKKIKELAEKIIEKIKKENLNKEEVAELIRKMAEELGKFIKEKGYASDEEIAAFKAFIENEALLELEKVE
B9: GBRAP_52_5907 (protein)
chain: MKEELEKILNEIIEAVKAGKLEEARKIARELAEKYDDETLEEFIELFAEMVLEAPEEDLPYYWKAAEILAEEFEREGKDEVLADLLLSRTAAAIYEKLQR
B10: GBRAP_26_5463 (protein)
chain: MDEAFRAALDAVDAAAATLPNPNAAAAVTAEAATVLEELEEAIEAGEDIAAAVAAARDELLAAARAIGEEEGLPAATIAAMEATLTAIFDALEAALKAAA
B11: GBRAP_26_5467 (protein)
chain: MDAAFAAARDRIDAIAAKLPDPRAAAALRALADTELLELEERIEAGEDIDAAVDAARDAFLAEAREILEDAGLPEELIAKTLAEFEAVFDDLRAALKAAQ
B12: GBRAP_52_6357 (protein)
chain: KLEEALALLERALEAMLAGREDEARAILREIVETYDDETILAAFERLAEKILGKSVEEAEAFLDLALLLADVMDELGRDEAVGDEIEAIAAKAYMTVLEK
B13: GBRAP_160_3973 (protein)
chain: SEEVEELKKEIKELFDEAKKLIEGESYEERLTIIKVMVGDILLLADENPLISDEVEDKIDEIGDELIETIEKNPDLTDEEIKKLIDEAEEKILKTIDEAF
B14: GBRAP_43_5767 (protein)
chain: SKELVEGAFETAILLLEDPSISEETKVKAIIAAMELAADEGYVDKELLEKVVELAGKTLSKESLEKILKAAKKLAKEYPESKEAFEEAAKKLEEAIAKKE
B15: GBRAP_64_6486 (protein)
chain: EEEIKKLHEETLKQAKKLVELLKDSSEELQKQAKEVLELIEKSKEASLEEAAKLLAEAAKLLNELLKSPELTEEQKDQVAETLDLVSELLWLVVEKELEK
B16: GBRAP_52_5904 (protein)
chain: MREELRAQVEEMLALVRAGDLEGARALAREIAETLNDEELRLLIEEVAALVREAPLEELPAWWRLAEIMAEAFEEAGKDEVLADDLLAATAAAIHERLQR
B17: GBRAP_184_5166 (protein)
chain: MIKEFEIKIENVEEAKEKIEEIKKEVEGLKAELYVIVETKELTVEIAKAILEGLKEMKEKGYVTSITVEFTGKIDEETLDVAVKLADEAGVKLVIAIDEE
B18: GBRAP_139_3707 (protein)
chain: SALEELIAEARRLTREMREDPEAALEALVELLLSVSEEELEVLVEAIAEELSRLPLDEAEELADRLLELVEERFKDEDKIDIVEAVLNGALARKAAEEEA
B19: GBRAP_128_3416 (protein)
chain: ADAALVAKAKELLEKMKTADAATAAALADEIAALIAAADLETAEAIAEVIEEELPKLTAEQLDILADALRAALPAASPEKAEILAGVLVDALNEAEEKEE
B20: GBRAP_26_5474 (protein)
chain: VEEEVEAALKEMEKLLKELLDPETAAAATASAFTIVEEAVEEMKKNAKDKEKLKKAAEKAVKEIAADLETLGVDADTRAKIVAKAKAELEKIVKAIEKEA
B21: GBRAP_160_4004 (protein)
chain: SEKIEKLIKEIEELVEETIEWMEGLSPEERLTLVRGTVGEIIQLAIESEEVSDESEEKIAELGDETIERVEENKDASLEVWKEILEEFLEKVKKILKEDE
B22: GBRAP_137_3676 (protein)
chain: SKVEIEIKEEDGLVEITVTVYDPEKAEETEEKLLDIAHEVGALAVAIKRNEDGSLEITIVVPEEKGEEAEKKVLELAKEYDEVIIKKEKDGKTEEEVIKK
B23: GBRAP_35_5582 (protein)
chain: DDVEIILETARDFAEAAIEALKGDDLEEAIRMTEAFVRAAELAIEDLKNDLEALKELAKLLEEVLKAAKEYASDNPEMQKNIERLEELLKRAKELAKKVE
B24: GBRAP_166_4971 (protein)
chain: MQEELVEEFKKYIDELAEKMKTANHEEKLELLAEAAEKLKELIEKGLSDEDLKELIEYLIKKAKEVGISTSEVYGALTIIADLNEEQIDILEEAIKKVEK
B25: GBRAP_106_2558 (protein)
chain: SKKETAEKIYKEMLEEAKKEIAEHEAWLAKHRSQLTPEEIRAINQYLRDYLVAKLLRKMIEAGIITKEEAKEILEEVRKRKDLDPLEALEYAGKLVLEKI
B26: GBRAP_78_6731 (protein)
chain: ELEKLLEEAIKVASEAAKLAVKQASNEVIAEIVEALSHLEEALELVEEGGEKEEILEELEKALEHLKEALKLLPESLTEIKKLLEEAIKLVEEAIKEVKK
B27: GBRAP_78_6654 (protein)
chain: EVEELIDKAMEHLDKAAKLTKKLDEESRNELLDLLVEAASHILLSEENGFDLEELKEALEYLKKALEYAKSLNTPVAKEIAEELEKAIEYLEKAIKLLEE
B28: GBRAP_52_6031 (protein)
chain: SRERMRALARELIDLVLAGRDDEARALAEELVATLSEEELRLLGEELARLTREAAPEDLDAYMRAAEIVADALEAAGYDEVLADDLLARVAAAAVENLAR
B29: GBRAP_52_6036 (protein)
chain: SRERMRRLAQEIVDLAKAGDLEGARALAREAVETLSEEELRLLGEELARLAREAAPEDLDAIMEVAFILADALVEGGYDEVLADDLLARVAAAAVENLQA

Target: GABARAP, O95166
Experiment: median log2 fold change of GCK-ALFA target abundance (FLAG IP / Myc IP barcode read proportion) (log2 ratio); each designed protein is fused to an ALFA-tag nanobody in HEK293 cells to bring the named protein to FLAG-tagged glucokinase (GCK); Myc marks an untargeted standard; higher = target protein stabilised (more abundant)
Conditions: target protein: 3xFLAG-MCP-GCK-ALFA reporter; HEK293 landing pad (RPLP)
Outline: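 An ALFA-nanobody-fused binder library was recombined into HEK293 landing-pad cells and induced with 2 μg mL^−1 doxycycline. Cells were transfected with a plasmid expressing a FLAG-tagged target and a Myc-tagged standard. After 48 h, lysates underwent anti-FLAG and anti-Myc immunoprecipitation, and circular RNA barcodes were reverse transcribed, amplified and sequenced. Target abundance is the per-binder median log2 ratio of FLAG to Myc barcode read proportions. Barcodes needed ≥10^−7 proportion in both replicates, binders ≥3 barcodes per replicate, and a 10^−6 pseudocount was added; the two replicates were pooled.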

Sequence of GABARAP, O95166 (O95166 whole entry, the tested form may be a part): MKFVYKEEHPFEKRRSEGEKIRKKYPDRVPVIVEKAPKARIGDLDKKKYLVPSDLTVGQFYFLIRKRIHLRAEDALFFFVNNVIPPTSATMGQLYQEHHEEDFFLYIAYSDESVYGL

Binder	median log2 fold change
B1	0.344
B2	0.318
B3	-0.611
B4	0.215
B5	-0.07
B6	-0.669
B7	0.194
B8	0.381
B9	-0.881
B10	0.261
B11	0.199
B12	-0.492
B13	-0.605
B14	0.243
B15	0.19
B16	-0.644
B17	0.0333
B18	-0.0884
B19	0.247
B20	0.241
B21	-0.827
B22	0.249
B23	0.182
B24	-0.0848
B25	-0.711
B26	0.0787
B27	0.0422
B28	-0.202
B29	-0.791
